High-throughput results deposited in PubChem BioAssay by Broad Institute.
This excerpt belongs to a sample that is enriched for hits.
Tg IFNy HTS: T. gondii growth inhibition with IFN-gamma, primary screen, cell-based | Toxoplasma gondii growth in IFN-gamma-treated host cells; hits give low values | 69,000 compounds, 3.8% hits | activity change, negative = inhibition, % (test concentration not listed); in the data active = activity change below about -70%, passing the limit was not always enough;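 note: host cells are HeLa cells infected with Toxoplasma gondii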
Active calls of the source: *; ! = a repeat was not active.

Results for O=C(CN1CCCC(O)(CO)C1)NCc1ccccn1 (centres undefined) ?
Tg IFNy HTS: -48

Results for CNc1ncc(CN(C)c2nccc(N3CCCC(O)C3)n2)cn1 (centres undefined) ?
Tg IFNy HTS: 2

What do the screens show for `O=C(C1CCCN(c2cnc3nccnc3c2)C1)N1CCC(N2CCCCC2)CC1` (centres undefined)?
Tg IFNy HTS: 11

What do the screens show for `CCOc1ccc(-c2nc3c(s2)CN(S(=O)(=O)Cc2ccccc2)CC3)cc1`?
Tg IFNy HTS: 10

Results for COc1ccc(-c2nc(NCCN3CCOCC3)c3ccccc3n2)cc1 ?
Tg IFNy HTS: -58

How did COc1cc(CCc2cc(NC(=O)c3ccc(N4C[C@@H](C)N[C@@H](C)C4)cc3)n[nH]2)cc(OC)c1 do in these assays?
Tg IFNy HTS: -74*

Results for CN1c2ccsc2-c2nc(SCc3ccc(Cl)cc3)ncc2S1(=O)=O ?
Tg IFNy HTS: -85*

Results for COc1cc(C)c(C(c2ccc(N(C)C)cc2)c2ccc(N(C)C)cc2)cc1C ?
Tg IFNy HTS: -97*

How did Nc1ccccc1Nc1nc2ccccc2[nH]1 do in these assays?
Tg IFNy HTS: -17

How did COc1ccc(-c2cc(=O)c3c(O)cc(O)cc3o2)cc1O do in these assays?
Tg IFNy HTS: 86

How did CCc1ccccc1NC(=O)Cn1ncc2c(N3CCN(c4ccccn4)CC3)ncnc21 do in these assays?
Tg IFNy HTS: -56

Results for CCCN(C)C[C@@H]1Oc2cc(/C=C/c3ccccc3)ccc2S(=O)(=O)N([C@H](C)CO)C[C@@H]1C ?
Tg IFNy HTS: 9

How did OC[C@H]1O[C@@H](n2cnc3c(Nc4ccccc4)ncnc32)[C@H](O)[C@@H]1O do in these assays?
Tg IFNy HTS: -83*

Results for CNC(=O)CN1CCC(Oc2cc3c(Nc4cccc(Cl)c4F)ncnc3cc2OC)CC1 ?
Tg IFNy HTS: -66

Results for O=S(=O)(c1ccc(F)cc1)N1C[C@@H]2[C@H](c3ccccc31)[C@@H](CO)N2Cc1ccccc1Cl ?
Tg IFNy HTS: -3

Results for CCN1CCN(CCNC(=O)c2csc(-c3ccc(N4CCCC4)nc3)n2)CC1 ?
Tg IFNy HTS: -81*

How did c1cnc2c(CNC(Cc3ccsc3)c3nccs3)cccc2c1 (centres undefined) do in these assays?
Tg IFNy HTS: 22

What do the screens show for `COc1nccnc1N1CC(c2ccncc2)C1`?
Tg IFNy HTS: 5

How did COCCNc1c(C(=O)OC)c(=O)[nH]c2ccc(F)cc12 do in these assays?
Tg IFNy HTS: 35

What do the screens show for `Cc1nc(C(=O)NC(C)c2nc3c(s2)CCCC3)cs1` (centres undefined)?
Tg IFNy HTS: -64

How did COc1ccc(S(=O)(=O)N(C)C[C@H]2OCCCC[C@@H](C)Oc3ccc(NC(=O)Cc4ccccc4)cc3C(=O)N([C@@H](C)CO)C[C@@H]2C)cc1 do in these assays?
Tg IFNy HTS: -69

What do the screens show for `C=CCN1C(=O)C2(NCCc3c2[nH]c2ccc(OC)cc32)c2cc(Br)ccc21` (centres undefined)?
Tg IFNy HTS: 47

What do the screens show for `CC(=O)Nc1ccc(S(=O)(=O)Nc2nc3ccccc3nc2Nc2ccc(C)cc2)cc1`?
Tg IFNy HTS: -30

What do the screens show for `CN1CCC=C(Cn2nccc2NC(=O)Cc2ccc(F)cc2)C1`?
Tg IFNy HTS: -2

How did O=C(NCC(c1cccnc1)c1c[nH]c2ccccc12)Nc1cccc(Br)c1 (centres undefined) do in these assays?
Tg IFNy HTS: 191

Results for COc1ccc(OC)c(CNc2nc(-c3nnc(-c4ccc(C)cc4)o3)nc3ccccc23)c1 ?
Tg IFNy HTS: -42

How did Cc1oc(-c2ccccc2)nc1Cn1ccn2nc(-c3ccc4c(c3)OCO4)cc2c1=O do in these assays?
Tg IFNy HTS: -15

How did CCN1CCC2(CC1)CN(Cc1csc(C)n1)C(=O)CO2 do in these assays?
Tg IFNy HTS: 6

What do the screens show for `CCOc1ccccc1NC(=O)c1cnccn1`?
Tg IFNy HTS: -46

Results for C[C@@H]1CN([C@@H](C)CO)S(=O)(=O)c2ccc(-c3ccc(F)cc3)cc2O[C@H]1CN(C)Cc1ccccc1C(=O)O ?
Tg IFNy HTS: -15

Results for CCOCC12CCCOC1CCN(C(=O)C1=CCCC1)C2 (centres undefined) ?
Tg IFNy HTS: 26

How did CN1C(=O)c2cc(NC(=O)Nc3cccc(C#N)c3)ccc2OC[C@H]2O[C@@H](CC(=O)Nc3ccc4c(c3)CCC4)CC[C@@H]21 do in these assays?
Tg IFNy HTS: -58

How did NC(=O)C(c1ccccc1)(c1ccc(F)cc1)c1ccc(F)cc1 do in these assays?
Tg IFNy HTS: 15

Results for O=C(Cn1nnc(-c2ccccc2)n1)NCc1cc(Cl)c2c(c1)OCCCO2 ?
Tg IFNy HTS: 3

How did Cc1ccc(-c2nnc(-c3nc(NCc4ccco4)c4ccccc4n3)o2)cc1 do in these assays?
Tg IFNy HTS: 35

Results for COc1ccccc1NC(=O)N1C[C@H](O)COC[C@@H]2O[C@@H](CC(=O)N3CCC(Cc4ccccc4)CC3)CC[C@H]21 ?
Tg IFNy HTS: -75*

Results for Cn1nccc1CN1CCC2(CC(NS(C)(=O)=O)C2)C1 (centres undefined) ?
Tg IFNy HTS: 5

What do the screens show for `CO[C@H]1CC[C@@H]2[C@@H]1OCCN2C(=O)c1ccc2ccccc2c1`?
Tg IFNy HTS: -3

How did COc1ccc(CNC(=O)c2c(O)c3cccnc3[nH]c2=O)cc1OC do in these assays?
Tg IFNy HTS: 117

Results for COCCN1C2(CCN(Cc3nccs3)C2)c2ccccc2S1(=O)=O (centres undefined) ?
Tg IFNy HTS: 3

What do the screens show for `COc1ccccc1-c1cc(C(=O)N2CCOC(C(F)(F)F)C2)[nH]n1` (centres undefined)?
Tg IFNy HTS: -13

Results for CN1CCN(C(=O)c2c(O)cccc2O)CC1c1ccccc1 (centres undefined) ?
Tg IFNy HTS: -23

What do the screens show for `COc1ccccc1-c1ccc2c(c1)[C@@H]1[C@@H](CCN1C(=O)C1CCC1)[C@H](CO)N2`?
Tg IFNy HTS: -72*

How did S=C(NCc1ccccc1)NCc1cccc(CNC(=S)NCc2ccccc2)c1 do in these assays?
Tg IFNy HTS: -2

Results for CCCN1C(=O)CCc2cc(NC(=O)c3ccc(F)c(Cl)c3)ccc21 ?
Tg IFNy HTS: -82*

How did CN(Cc1ccsc1)Cc1ccc(-c2ccn[nH]2)o1 do in these assays?
Tg IFNy HTS: 13

Results for Cc1cccc(OCCCN2CCN(C(=O)c3ccc(C)n(C)c3=O)CC2)c1C ?
Tg IFNy HTS: 10

Results for O=C(c1ccco1)N1CCC(c2nc3ccc(Nc4ccccc4)cn3n2)CC1 ?
Tg IFNy HTS: -21

What do the screens show for `CNC(=O)[C@H]1C[C@@H]2CN(CC3CCOCC3)C[C@@H]2N1C(C)C`?
Tg IFNy HTS: -2

How did O=c1cc(CSc2nc3ccccc3o2)[nH]c2nc3ccccc3n12 do in these assays?
Tg IFNy HTS: -97*

What do the screens show for `Cc1ccccc1S(=O)(=O)N1CCC2(CC1)Nc1ccc(Cl)cc1-n1cccc12`?
Tg IFNy HTS: -25

Results for CC(C)C(=O)c1cc(-c2csc(-c3cnccn3)n2)n2ccccc12 ?
Tg IFNy HTS: -14

What do the screens show for `O=C(COc1ccccc1)N1CCc2c([nH]c3ccccc23)C1c1ccc(Cl)cc1` (centres undefined)?
Tg IFNy HTS: -70

Results for CN(C)Cc1c(C(=O)NCCOc2ccc(C(=O)NO)cc2)oc2ccccc12 ?
Tg IFNy HTS: -74*

Results for Clc1nnc(N2CCCCC2)c2ccccc12 ?
Tg IFNy HTS: -88*

How did CCn1c(CNC(=O)C2CCC2)nc2c1CN(C(=O)Cc1ccc(Cl)cc1)CC2 do in these assays?
Tg IFNy HTS: -26
